Experimental data: ChEMBL document CHEMBL2218924, “A broad activity screen in support of a chemogenomic map for kinase signalling research and drug discovery” (Biochem J, 2013)

Molecular target: T1, Mitogen-activated protein kinase kinase kinase kinase 2 (Homo sapiens) (UniProt Q12851)
T1 sequence (whole entry): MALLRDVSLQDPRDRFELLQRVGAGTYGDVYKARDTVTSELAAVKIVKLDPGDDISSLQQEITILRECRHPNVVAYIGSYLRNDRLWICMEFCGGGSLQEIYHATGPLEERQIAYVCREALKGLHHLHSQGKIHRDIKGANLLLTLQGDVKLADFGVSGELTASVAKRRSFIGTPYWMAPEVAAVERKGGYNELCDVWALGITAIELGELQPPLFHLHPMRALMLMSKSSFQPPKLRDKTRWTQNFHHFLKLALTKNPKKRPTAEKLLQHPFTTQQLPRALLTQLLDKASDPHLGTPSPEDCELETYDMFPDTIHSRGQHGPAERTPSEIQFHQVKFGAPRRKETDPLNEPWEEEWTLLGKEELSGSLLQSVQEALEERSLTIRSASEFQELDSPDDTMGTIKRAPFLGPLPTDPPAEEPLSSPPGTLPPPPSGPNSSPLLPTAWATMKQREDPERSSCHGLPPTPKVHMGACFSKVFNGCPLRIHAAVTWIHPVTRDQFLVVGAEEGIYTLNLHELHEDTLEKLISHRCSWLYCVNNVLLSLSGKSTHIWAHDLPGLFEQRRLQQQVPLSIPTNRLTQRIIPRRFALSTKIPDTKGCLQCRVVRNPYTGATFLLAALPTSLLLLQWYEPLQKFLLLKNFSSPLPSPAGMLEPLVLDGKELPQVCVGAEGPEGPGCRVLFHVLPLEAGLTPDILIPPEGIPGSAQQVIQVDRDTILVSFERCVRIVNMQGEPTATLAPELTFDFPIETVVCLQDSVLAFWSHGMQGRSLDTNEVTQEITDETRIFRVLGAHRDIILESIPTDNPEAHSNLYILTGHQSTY
Conditions: at 10 µM

Row | Compound | residual activity
1 | CC(=O)O/N=C1\C(=C2\C(=O)Nc3cc(Br)ccc32)Nc2ccccc21 | 23%
2 | Oc1n[nH]c2nnc(-c3c(-c4ccccc4)nn4ccccc34)cc12 | 75%
3 | Cn1cnc2cc3c(Nc4cccc(Br)c4)ncnc3cc21 | 70%
4 | O=C(O)c1ccc2c3c1cccc3c(=O)n1c3ccccc3nc21 | 21%
5 | Nc1nc(Nc2ccc(S(N)(=O)=O)cc2)nn1C(=S)Nc1c(F)cccc1F | -1%
6 | CCC(=O)Nc1ccc2ncnc(Nc3cccc(Br)c3)c2c1 | 69%
7 | CO[C@H]1C[C@@H]2CC[C@@H](C)[C@@](O)(O2)C(=O)C(=O)N2CCCC[C@H]2C(=O)O[C@H]([C@H](C)C[C@@H]2CC[C@@H](O)[C@H](OC)C2)CC(=O)[C@H](C)/C=C(\C)[C@@H](O)[C@@H](OC)C(=O)[C@H](C)C[C@H](C)/C=C/C=C/C=C/1C | 79%
8 | O=C1NC(=O)/C(=C/c2ccc3c(c2)OC(F)(F)O3)S1 | 87%
9 | O=C1Nc2ccccc2/C1=C1/Nc2ccccc2/C1=N\OCCC(O)CO (stereo not given) | 4%
10 | O=c1c2ccccc2[nH]c(=S)n1CCN1CCC(=C(c2ccc(F)cc2)c2ccc(F)cc2)CC1 | 82%
11 | CC(C)n1cnc2c(NCc3ccccc3)nc(NCCCO)nc21 | 75%
12 | Cc1nc2cc3nc(-c4cccs4)cnc3cc2n1C | 85%
13 | COc1cc2ncnc(Nc3ccc(O)c(Br)c3)c2cc1OC | 18%
14 | CCOc1cc2ncnc(Nc3cccc(Br)c3)c2cc1OCC | 39%
15 | Cn1cc(/C=C2\C(=O)Nc3ccc(S(N)(=O)=O)cc32)c2ccccc21 | 1%
16 | COc1ccc(CNc2nc(N(CCO)CCO)nc3c2ncn3C(C)C)cc1 | 78%
17 | O=c1cc(-c2cccc3c2Sc2ccccc2S3)oc(N2CCOCC2)c1 | 101%
18 | O=C(Nc1cccc(Nc2nccc(Nc3cccc(C(F)(F)F)c3)n2)c1)C1CC1 | 32%

Row | Compound | residual activity
19 | CCN(CC)CCCCN1c2ccccc2Oc2ccc(Cl)cc21 | 91%
20 | Nc1cccc(-c2cc3c(Oc4cccc(O)c4)ncnc3[nH]2)c1 | 8%
21 | COc1ccc(OC)c2c(=S)c3ccccc3[nH]c12 | 80%
22 | COc1cccc(-c2cc(=O)c3ccccc3o2)c1N | 82%
23 | CNc1cc2c(Nc3cccc(Br)c3)ncnc2cn1 | 34%
24 | CC(C)n1cnc2/c(=N/c3cccc(Cl)c3)nc(NCCO)[nH]c21 | 19%
25 | CN(C)c1ccc(/C=C2\C(=O)Nc3ccccc32)cc1 | 25%
26 | N#C/C(=C(\N)Sc1ccc(N)cc1)c1ccccc1C(F)(F)F | 72%
27 | O=C1Nc2cc(Br)ccc2/C1=C1/Nc2ccccc2/C1=N\O | 25%
28 | Ic1cccc(CSc2nnc(-c3ccncc3)o2)c1 | 35%
29 | O=C1NC(=O)c2cc(Nc3ccc(F)cc3)c(Nc3ccc(F)cc3)cc21 | 71%
30 | O=C1c2ccccc2-[n+]2ccc3c([nH]c4ccccc43)c21 | 73%
31 | COc1ccc(S(=O)(=O)N(CCO)c2ccccc2CN(C)C/C=C/c2ccc(Cl)cc2)cc1 | 81%
32 | O=C1NC(=O)/C(=C\c2ccc3nccnc3c2)S1 | 26%
33 | Oc1ccc(Nc2nc(-c3ccc(Cl)cc3)cs2)cc1 | 60%
34 | O=C1NC(=O)c2c1c1c3ccccc3[nH]c1c1[nH]c3cc(Br)ccc3c21 | 74%
35 | Oc1c2ccccc2c2c3c(cccc13)N=N2 | 2%
